Assay results taken from the supplement of paper PMC3334620.
The full ranking holds about 33,000 sequences; the median of “E-score (-0.5 to 0.5)” is about -8e-05, and the highest 2% start at about 0.23. The full list was thinned out, with the highest values kept by preference.

The sequences below were run against T1, Nrg2 (UniProt P38082) (assay: PBM E-score (8-mer binding enrichment) (E-score (-0.5 to 0.5)); higher = stronger / more preferred TF binding). Conditions: protein concentration: 100 nM; construct: GST-full length.
T1 sequence: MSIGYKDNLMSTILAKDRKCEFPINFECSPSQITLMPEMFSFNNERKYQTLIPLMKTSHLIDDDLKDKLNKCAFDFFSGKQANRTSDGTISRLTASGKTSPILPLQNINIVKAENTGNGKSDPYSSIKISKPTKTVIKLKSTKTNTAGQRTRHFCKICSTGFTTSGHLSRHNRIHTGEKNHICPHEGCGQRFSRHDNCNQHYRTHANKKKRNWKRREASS
Procedure: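 Universal 'all 10-mer' protein binding microarrays (Agilent AMADID 015681) probed with GST-tagged S. cerevisiae TFs (full-length or DBD) made by in vitro transcription/translation (PURExpress), about 100-200 nM. Bound TF was detected with fluorescent anti-GST. Each ungapped 8-mer (which stands for itself and its reverse complement) is scored by the PBM enrichment score (E-score), a modified Wilcoxon-Mann-Whitney statistic from -0.5 to +0.5, computed with the Universal PBM Analysis Suite. Scale: above 0.35 generally sequence-specific binding.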

Sequence | PBM E-score
CTGATGAA | 0.0121
ATAGTAGA | 0.102
CCTTAGAA | -0.0241
CTATATAC | 0.238
GGGCGACA | -0.132
AAATGCTA | 0.0225
CCGAACAA | 0.0547
AGGGTCAG | -0.102
ATTTATCC | 0.247
ACTAGCAT | -0.0422
ACAAGAAC | 0.262
ATACAGGG | 0.274
GGGTAGGA | -0.0916
ACTAACGA | 0.00448
ATACATAC | 0.0623
AGTAGTTC | 0.207
ACTAGAGT | -0.204
GTATGACA | -0.0684
AGGCAAGA | -0.0756
TCCCAAAA | 0.0584
AGGGGTCC | 0.316
ACCGCGCC | 0.00956
ATAGGGTA | 0.17
CGCGGTTC | 0.0879
AAAGGTCC | 0.0985

Sequence | PBM E-score
AACTAAAA | 0.0978
CCCCTGAC | 0.235
ATCATTAA | 0.171
AAGAGATT | 0.00595
GACCCTAC | 0.184
CGCGCGAG | 0.245
CCGCGCCC | -0.0342
ACCAAGGA | -0.0125
GTCTTTCA | -0.177
GGTGGGAA | -0.0571
AGCGCGCT | 0.187
TTATTAAA | 0.196
ATAATTAC | 0.176
GGATAGCA | 0.0845
ACGTCATC | -0.0886
GCTATCTA | -0.0754
GGGGACCC | 0.143
CTGATCTA | 0.00323
CTCATCAC | -0.0539
ACAATACA | 0.148
ACACTATG | 0.0263
AGCCCTGA | 0.0189
TATACTGA | 0.261
ATCAGAAA | -0.042
GAGTATTA | 0.00698

Sequence | PBM E-score
ACCTGAGG | -0.134
CTCATCCC | -0.234
GACAGCCC | -0.099
ATGGGTGC | -0.0107
CAGGGGCG | 0.252
ATTGCGTA | 0.145
CGTCACAC | -0.0186
ATTATACA | -0.00719
ATATTAAT | 0.286
ACCCCTGA | 0.297
CATGAACC | 0.233
CTCGCTTA | 0.132
CGTCTTGC | 0.0795
CGCCCTGA | 0.167
TAGACCAA | 0.121
GAGTACTC | 0.23
CTTGCAAG | 0.181
CAATTCGC | 0.277
GCCGGACA | 0.0968
GGGTTTAC | -0.0342
ACCCGCGA | 0.174
ATCCCTGG | 0.302
ATTACAGA | 0.0258
AGAGATTC | 0.0502
CGGCCGAA | 0.0577

Sequence | PBM E-score
GGCTTCCA | -0.186
CGGCGAAC | -0.0868
ACATTAAA | 0.143
ATATAACC | 0.145
TCAGCTGA | 0.279
GGACCCCC | -0.144
CGAGTTCC | 0.0649
TACCCTCA | 0.00099
AACCCTGA | 0.385
AGCCGGAG | 0.023
GTGCATCA | 0.129
AAAATAGA | 0.118
AAGTACTC | -0.0318
ATATCTCC | 0.251
AACCCGGG | 0.255
ATTTTCCC | 0.124
ATCATAGG | -0.0259
ACAGGCTC | -0.159
CGAGCGAG | 0.249
GGCCGCCA | 0.0869
CGGACCTA | 0.0604
ATGAATGG | 0.339
ACCCCCAG | -0.291
AACGACTC | -0.253
ACTCTGCC | -0.142

Sequence | PBM E-score
AAATTCCA | 0.254
GCCTGTAA | -0.225
CAAACAGC | 0.00877
AGACCCAC | 0.0598
AACAGGCC | -0.202
AATCAGGG | 0.0765
GAATATCA | 0.0654
AGGGACCT | 0.382
AAGCGATT | -0.0219
TGGGGACA | -0.187
CAACCGCC | 0.0219
CTTAACAA | 0.107
CTCCAACA | 0.0834
ATATAAAG | 0.0638
AGCGCGCG | 0.274
ACAGGGAA | 0.0579
TCCAATAA | 0.0718
CATCGCGA | 0.127
AAGAGCAT | -0.0179
GAAAAATC | 0.099
AAGACAAC | 0.235
CACGCGGA | 0.234
CCCTGGAG | 0.05
AAGGGGCG | -0.117
AACATATT | 0.0545

Sequence | PBM E-score
AAGGACCT | 0.0061
AACCTATG | -0.101
ACGAAACA | 0.0539
GCTCTCAA | 0.047
CATCAATC | -0.0356
AATAAATG | 0.158
CAGGGCCA | -0.0826
GGATTATA | 0.24
AAGGGTTC | 0.248
GATACAAA | 0.18
AAGACGGT | -0.161
CGGGCTAG | -0.0659
GAAGCCTC | -0.146
CCTTCGCC | -0.31
CAGTAATA | 0.161
GCGATACA | -0.00403
AAAGGGCG | 0.0812
GGGCTTCA | -0.103
ATAGTAAA | 0.203
ATCTAGAA | -0.0175
CATCAGCG | -0.213
CACCGCGC | -0.0311
GAATTTCC | 0.252
CTCTCTCA | -0.0307
CCCTGTAA | 0.294

Sequence | PBM E-score
TACCACAA | 0.0795
GGGCATAA | 0.109
GTTTGCGA | 0.0803
TATCCACA | 0.131
AGAACCTC | -0.232
GTACGTCA | -0.102
ACAGGGAC | 0.339
AATATCGA | 0.244
GCGACCAC | -0.0633
ATACAGGC | -0.0144
CAGACGAC | -0.0246
ATAAAAGG | -0.128
CCCTGTGC | 0.263
CCTGTATA | 0.0265
AGTTTGGG | 0.0374
AGGCGCGC | 0.0865
CATGTTGA | 0.258
AATTCGCG | 0.202
AGTCTGAG | -0.319
ACTACGTA | 0.0132
ATTTCGAG | 0.14
TAAATCGA | 0.151
AAAGTTGT | 0.297
ATTCATAC | 0.238
